“And” between values parts separate entries of the source, which are not always exact repeats. Equal values may be shown once. Records with an inconclusive call do not appear. The source made the active and inactive calls. Unless noted, the call rests on the fitted dose curve; in most records, active means well fitted curve in the direction sought with a large enough effect; inconclusive means small, poorly fitted or top-dose-only effect, or another doubt; inactive means no such curve, though single readings can be large; an effect the other way counts as inactive or inconclusive.
What was measured:
[1] = molecular target: Glucocorticoid receptor (Homo sapiens) (UniProt P04150); experiment: GR-GFP Redistribution (AID 450;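 active means compounds whose dose series gives a full or clear partial fitted curve of increased nuclear translocation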; further: potency means the concentration at half of the fitted maximal effect); conditions: U2OS GR-GFP nuclear translocation, laser cytometry, 2 h
[2] = molecular target: Glucocorticoid receptor (Homo sapiens) (UniProt P04150); experiment: GR-EFC Redistribution (AID 451; calls by dose curve; further: potency means the concentration at half of the fitted maximal effect); conditions: CHO-K1 GR-EFC translocation, beta-gal luminescence, 2 h
Summary of the method: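 Translocation of GR-ED fusion to nuclear EA restores b-gal, read by luminescence after 1 h room-temperature detection. Engineered CHO-K1 biosensor cells, 1,000/well, exposed 2 h at 37 C to titrations up to 46 uM final.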

[3] = Cell Viability - N2a (AID 540); conditions: N2a mouse neuroblastoma cell viability; series mostly up to 92.2 µM;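 further: cells exposed to compound for 40 h at 37 °C; nearly all actives have a fitted effect of over 45% in size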
Summary of the method: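 First, 1500 N2a cells per well incubate 5 hr at 37 °C; next, compounds are added and incubated 40 hr at 37 °C; finally CellTiter-Glo is added and luminescence read after 20 min, with AC50 derived by Hill modeling.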

[4] = Cell Viability - NIH 3T3 (AID 541); conditions: NIH 3T3 cell viability, qHTS; series mostly up to 92.2 µM;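 further: cells exposed to compound for 40 hours; nearly all actives have a fitted effect of over 25% in size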
Summary of the method: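 AC50 values reflect concentration-dependent loss of intracellular ATP in NIH 3T3 cells after 40 hr treatment in complete culture medium, quantified by luciferase-based luminescence.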

[5] = Cell Viability - HUV-EC-C (AID 542); conditions: HUV-EC-C endothelial cell viability, qHTS; series mostly up to 92.2 µM;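 further: cells exposed to compound for 40 hours; nearly all actives have a fitted effect of over 35% in size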
Summary of the method: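 Decrease in cellular ATP, quantified by luciferase luminescence, reflects toxicity in normal human vascular endothelial HUV-EC-C cells given compound for 40 hr in complete culture medium. Values are AC50s from concentration-response curves.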

[6] = Cell Viability - H-4-II-E (AID 543); conditions: H-4-II-E rat hepatoma viability; series mostly up to 92.2 µM;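 further: cells exposed to compound for 40 hours; nearly all actives have a fitted effect of over 35% in size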
Summary of the method: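 Here, cytotoxicity is measured in the rat hepatoma line H-4-II-E as loss of intracellular ATP after 40 hr compound treatment, detected by luciferase luminescence.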

[7] = Cell Viability - SH-SY5Y (AID 544); conditions: SH-SY5Y neuroblastoma cell viability; series mostly up to 92.2 µM;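 further: cells exposed to compound for 40 hours; nearly all actives have a fitted effect of over 55% in size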
Summary of the method: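 Cytotoxicity is scored as a concentration-dependent fall in intracellular ATP in human SH-SY5Y cells treated 40 hr in complete culture medium. Potency is expressed as AC50 from a Hill equation fit.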

[8] = Cell Viability - Renal Proximal Tubule (AID 545); conditions: renal proximal tubule cells viability, primary cells of rat origin; series mostly up to 91.7 µM;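 further: cells exposed to compound for 40 hours; nearly all actives have a fitted effect of over 40% in size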
Summary of the method: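 Luminescent ATP signal (CellTiter-Glo) served as the viability read-out after 40 hr compound exposure of freshly isolated rat proximal tubule cells at 37 °C. Concentration-dependent ATP loss was fitted with the Hill equation to give AC50.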

[9] = Cell Viability - Mesenchymal (AID 546); conditions: mesenchymal cells viability, qHTS; series mostly up to 91.7 µM;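 further: cells exposed to compound for 40 hours before reading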
Summary of the method: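 AC50 values reflect the drop in intracellular ATP in a human kidney mesenchymal line derived from normal glomeruli. Treatment lasts 40 hr at 37 °C in complete medium, and the signal comes from CellTiter-Glo luminescence.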

[10] = molecular target: 3',5'-cyclic-AMP phosphodiesterase 4B (Homo sapiens) (UniProt Q07343); experiment: qHTS Assay for Inhibitors of PDE-IV (AID 607; active means well fitted activation curve with a large enough effect in the main read-out, with a control signal flat, not every such curve was filed as active); conditions: HEK293 ACTOne CNG channel cells, membrane potential fluorescence; series mostly up to 22.9 µM
Summary of the method: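 ACTOne HEK293 cells carry a modified cAMP-gated CNG channel and express endogenous PDE4; plated 1000 cells/well, compounds up to 22.9 uM final. Membrane-potential dye fluorescence (ex 535/em 590) was read; parental cells received 10 uM forskolin + 100 uM RO 20-1724.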

[11] = Cellular Toxicity (caspase-3) HepG2 (AID 654); conditions: HepG2 caspase-3 activation, luminescence, 0% = DMSO only, 100% = tamoxifen; series mostly up to 92.2 µM;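 further: cells exposed to compound for 16 hours before reading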
Summary of the method: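 qHTS, HepG2, 1500 cells/well, complete medium; cpd 16 h 37 °C; Caspase-Glo 3/7, 20 min RT; lum. Norm: DMSO vs 100 uM tamoxifen; AC50 Hill fit.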

[12] = Cellular Toxicity (caspase-3) Jurkat (AID 655); conditions: Jurkat caspase-3 activation, luminescence, DMSO = 0%, tamoxifen = 100%; series mostly up to 92.2 µM;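 further: cells exposed to compound for 16 h at 37 °C before reading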
Summary of the method: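 5000 Jurkat cells/well; compound 16 hr, 37 °C; Caspase-Glo 3/7 added, 20 min RT; luminescence read. Norm: DMSO = 0%, tamoxifen 100 uM = 100%. AC50, Hill model.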

[13] = Cellular Toxicity (caspase-3) HUV-EC-C (AID 656); conditions: HUV-EC-C cells, caspase-3 activation (apoptosis), vehicle = 0, 100 µM tamoxifen = 100%; series mostly up to 92.2 µM
Summary of the method: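 qHTS; HUV-EC-C, 1000 cells/well; 5 hr settle, 16 hr cmpd, 37°C; Caspase-Glo 3/7, 20 min RT; luminescence. Norm: DMSO = 0%, tamoxifen 100 uM = 100%. Hill-fit AC50.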

[14] = Cellular Toxicity (caspase-3) SHSY5Y (AID 657); conditions: SH-SY5Y caspase-3 activation, DMSO zero, 10 µM staurosporine = 100%; series mostly up to 91.7 µM;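 further: cells exposed to compound for 16 hours at 37 °C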
Summary of the method: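 qHTS, SH-SY5Y, 1500 cells/well, 5 h pre-incubation 37 °C; compound 16 h 37 °C; Caspase-Glo 3/7 1 h RT; luminescence. Norm.: DMSO = 0, 10 uM staurosporine = 100%. Hill fit → AC50.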

[15] = Cellular Toxicity (caspase-3) BJ (AID 658); conditions: BJ fibroblasts, luminescence, normalized: DMSO 0%, staurosporine 100%; series mostly up to 91.7 µM
Summary of the method: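 Readout: Caspase-Glo 3/7 luminescence increase in BJ cells after 16 hr treatment at 37 °C. Staurosporine and tamoxifen served as positive controls; AC50 values came from Hill modelling of data normalized to DMSO and 10 uM staurosporine.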

[16] = Cellular Toxicity (caspase-3) MRC-5 (AID 659); conditions: MRC-5 cells, luminescence, normalized: DMSO 0%, 10 µM staurosporine 100%; series mostly up to 91.7 µM
Summary of the method: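 Concentration-dependent caspase 3/7 activation is measured in human normal lung fibroblasts (MRC-5) following 16-hour treatment. AC50 values come from standard Hill-equation modeling of luminescence normalized to DMSO and 10 uM staurosporine.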

[17] = Cellular Toxicity (caspase-3) Mesangial (AID 660); conditions: mesangial cells, normalized: DMSO 0%, 100 µM tamoxifen 100%; series mostly up to 91.7 µM;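 further: combined caspase 3 and 7 activity read by Caspase-Glo luminescence; cells exposed to compound for 16 h before the caspase read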
Summary of the method: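 Concentration-response qHTS: compound-induced rise in caspase 3/7 luminescence in human mesangial cells after 16 h, normalized to DMSO and 100 uM tamoxifen controls.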

[18] = Cellular Toxicity (caspase-3) SK-N-SH (AID 661); conditions: SK-N-SH caspase-3 activation, qHTS, DMSO as zero, staurosporine as full; series mostly up to 91.7 µM
Summary of the method: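 Caspase 3/7 activation is measured as a luminescence increase from aminoluciferin released by substrate cleavage in SK-N-SH cells after 16 hr compound treatment; values are AC50 from concentration-response curves.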

[19] = Cellular Toxicity (caspase-3) H-4-II-E (AID 663); conditions: H-4-II-E rat hepatoma, scaled: DMSO 0%, 100 µM tamoxifen 100%; series mostly up to 92.2 µM;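 further: cells exposed to compound for 16 hr before readout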
Summary of the method: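 Apoptosis induction is scored as increased luminescence from caspase 3/7 substrate cleavage in rat hepatoma H-4-II-E cells exposed to compound for 16 hr. Activity is scaled between DMSO and 100 uM tamoxifen.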

[20] = Cellular Toxicity (caspase-3) Hek293 (AID 664); conditions: HEK293 caspase-3 activation, DMSO = 0%, 100 µM tamoxifen = 100%; series mostly up to 92.2 µM;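 further: cells exposed to compound for 16 h at 37 °C before readout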
Summary of the method: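 Activation of caspase-3/7 is measured as increased luminescence from cleaved peptide-aminoluciferin substrate in HEK293 cells treated 16 hours at 37 °C. AC50 values come from Hill-equation fits of concentration-response data.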

Measured: Potency

Glucocorticoid receptor (Homo sapiens), sequence (P04150 whole entry, looked up, the tested form may be a part): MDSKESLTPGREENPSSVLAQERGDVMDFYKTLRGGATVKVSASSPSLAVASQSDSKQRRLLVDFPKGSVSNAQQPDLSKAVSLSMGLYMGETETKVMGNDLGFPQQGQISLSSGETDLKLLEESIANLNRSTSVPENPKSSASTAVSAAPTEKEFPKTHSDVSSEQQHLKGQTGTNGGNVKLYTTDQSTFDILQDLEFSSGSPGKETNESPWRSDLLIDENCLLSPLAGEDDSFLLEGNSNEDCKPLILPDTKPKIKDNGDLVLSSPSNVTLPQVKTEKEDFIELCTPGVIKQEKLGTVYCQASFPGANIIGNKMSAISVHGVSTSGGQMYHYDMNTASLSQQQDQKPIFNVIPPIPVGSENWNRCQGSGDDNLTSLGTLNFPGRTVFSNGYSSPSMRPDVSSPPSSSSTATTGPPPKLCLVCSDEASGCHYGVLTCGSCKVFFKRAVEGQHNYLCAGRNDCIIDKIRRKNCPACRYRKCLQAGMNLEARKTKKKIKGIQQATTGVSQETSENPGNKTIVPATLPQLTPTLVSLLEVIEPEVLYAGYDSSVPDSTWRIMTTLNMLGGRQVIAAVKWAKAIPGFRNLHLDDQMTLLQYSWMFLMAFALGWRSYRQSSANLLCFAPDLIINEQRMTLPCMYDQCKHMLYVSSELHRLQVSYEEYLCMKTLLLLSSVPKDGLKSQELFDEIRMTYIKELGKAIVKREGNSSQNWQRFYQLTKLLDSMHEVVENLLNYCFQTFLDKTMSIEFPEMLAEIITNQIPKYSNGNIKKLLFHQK
3',5'-cyclic-AMP phosphodiesterase 4B (Homo sapiens), sequence (Q07343 whole entry, looked up): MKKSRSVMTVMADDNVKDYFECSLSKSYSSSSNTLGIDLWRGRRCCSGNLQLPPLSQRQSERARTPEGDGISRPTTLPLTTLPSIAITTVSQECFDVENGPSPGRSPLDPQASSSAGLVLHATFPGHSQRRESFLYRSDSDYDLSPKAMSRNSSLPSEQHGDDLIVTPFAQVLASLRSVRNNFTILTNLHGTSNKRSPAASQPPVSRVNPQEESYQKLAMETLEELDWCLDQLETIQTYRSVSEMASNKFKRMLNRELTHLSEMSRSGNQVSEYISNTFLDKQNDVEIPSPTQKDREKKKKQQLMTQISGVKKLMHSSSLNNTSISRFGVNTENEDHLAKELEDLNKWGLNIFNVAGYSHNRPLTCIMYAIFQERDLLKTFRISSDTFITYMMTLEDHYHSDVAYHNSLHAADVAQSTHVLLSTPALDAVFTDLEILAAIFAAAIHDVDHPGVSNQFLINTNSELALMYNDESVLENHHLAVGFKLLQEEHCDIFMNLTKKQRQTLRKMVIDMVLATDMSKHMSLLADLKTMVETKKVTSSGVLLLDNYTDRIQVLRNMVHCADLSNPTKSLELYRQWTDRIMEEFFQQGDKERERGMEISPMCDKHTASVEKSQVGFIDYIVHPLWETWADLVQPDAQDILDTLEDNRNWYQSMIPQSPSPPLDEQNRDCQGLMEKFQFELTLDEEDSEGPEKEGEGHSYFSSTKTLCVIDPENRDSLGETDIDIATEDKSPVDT

O=c1[nH]cnc2[nH]ncc12
inactive: [1] > 46 µM | [2] > 46 µM | [3] | [4] | [5] | [6] | [7] | [8] | [9] | [10] | [11] | [12] | [13] | [14] | [15] | [16] | [17] | [18] | [19] | [20]

CC(C[N+](C)(C)C)OC(N)=O (stereo unspecified)
inactive: [1] > 20.6 µM

CC(=O)Oc1ccccc1C(=O)O
inactive: [1] > 46 µM | [2] > 46 µM | [3] | [4] | [5] | [6] | [7] | [8] | [9] | [10] | [11] | [12] | [13] | [14] | [15] | [16] | [17] | [18] | [19] | [20]

CCOC(=O)C1=C[C@]2(CC)CCCN3CCc4c(n1c1ccccc41)[C@@H]32
inactive: [1] > 20.6 µM

CCN(c1ccccc1)c1cc(NC)[n+](C)c(C)n1
inactive: [1] > 46 µM | [2] > 46 µM | [10]

CCCCNc1cc(C(=O)O)cc(S(N)(=O)=O)c1Oc1ccccc1
inactive: [10]

N=c1nc(N2CCCCC2)cc(N)n1O
inactive: [1] > 46 µM and > 20.6 µM | [2] > 46 µM and > 20.6 µM | [10]

Nc1nc2c(ncn2COCCO)c(=O)[nH]1
inactive: [1] > 46 µM and > 20.6 µM | [2] > 46 µM and > 20.6 µM | [10]

CNC[C@H](O)c1cccc(O)c1
inactive: [10]

Cc1ccc(N(CC2=NCCN2)c2cccc(O)c2)cc1
inactive: [1] > 46 µM and > 20.6 µM | [2] > 46 µM and > 20.6 µM | [10]

CC(C)(Sc1ccc(CCN(CCCCC2CCCCC2)C(=O)NC2CCCCC2)cc1)C(=O)O
inactive: [1] > 46 µM | [2] > 46 µM | [10]

Nc1ccc(S(=O)(=O)Nc2ccnn2-c2ccccc2)cc1
inactive: [1] > 46 µM and > 20.6 µM | [2] > 46 µM and > 20.6 µM | [10]

Nc1nc2ccc(OC(F)(F)F)cc2s1
inactive: [1] > 46 µM and > 20.6 µM | [2] > 46 µM and > 20.6 µM | [10]

NS(=O)(=O)c1cc2c(cc1Cl)NC=NS2(=O)=O
not listed: [1] | [2]
inactive: all other assays above

NC[C@H](O)c1ccc(O)c(O)c1
inactive: [1] > 46 µM | [2] > 46 µM | [10]

C1COC(NC(C2CC2)C2CC2)=N1
inactive: [10]

CN1CCN(CCCN2c3ccccc3Sc3ccc(C(F)(F)F)cc32)CC1
inactive: [1] > 46 µM and > 20.6 µM | [2] > 46 µM and > 20.6 µM and > 9.22 µM | [10]

CCOC(=O)N1CCC(=C2c3ccc(Cl)cc3CCc3cccnc32)CC1
inactive: [1] > 46 µM and > 20.6 µM | [2] > 46 µM | [10]

COc1ccc2nc(S(=O)Cc3ncc(C)c(OC)c3C)[nH]c2c1 (stereo unspecified)
inactive: [10]

O=c1n(CCCN2CCN(c3cccc(Cl)c3)CC2)nc2ccccn12
inactive: [10]

Cc1cc2c(C(C)C)c(O)c(O)c(C=O)c2c(O)c1-c1c(C)cc2c(C(C)C)c(O)c(O)c(C=O)c2c1O
inactive: [1] > 20.6 µM and > 46 µM | [2] > 20.6 µM and > 46 µM | [10]

Cc1oncc1C(=O)Nc1ccc(C(F)(F)F)cc1
inactive: [1] > 46 µM and > 20.6 µM | [2] > 46 µM and > 20.6 µM | [10]

Clc1cccc(Cl)c1NC1=NCCN1
inactive: [1] > 46 µM and > 20.6 µM | [2] > 46 µM and > 20.6 µM | [10]

NCCc1ccc(O)c(O)c1
inactive: [10]

Cc1[nH]c(=O)c(C#N)cc1-c1ccncc1
inactive: [10]

Source: PubChem BioAssay (NCATS)
